Source: PubChem
Only some compounds are listed: those with a hit (about 2.9% of all), similar ones and a draw of the others.
POLH inh: qHTS for Inhibitors of Polymerase Eta; recombinant Pol eta, fluorescent DNA replication assay; Potency, µM (titrated, usually from 114 µM), for the others: at the top dose activity change, negative = inhibition, actives largely listed as inhibitors; hit rate 1.2% among 390,000; AID 588591, 2011; also: potency is read from the fitted curve at half-maximal effect; % is scaled to controls: 0 for no effect and ±100 for the full control effect
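Pol eta (10 nM) was preincubated with compounds for 15 min at room temperature, after which fluorescent replication substrate (50 nM final) was added to start the reaction. Fluorescence was read kinetically at 0 and 10 min.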
Pol beta inh: qHTS Assay for Inhibitors of DNA Polymerase Beta | hit rate 1.3% among 340,000 | Pol beta primer extension/strand displacement, fluorescence kinetic | Potency, µM (highest dose often 114 µM), for the others: at the top dose activity change, negative = inhibition, usual class: inhibitors | P06746; also: potency is read from the fitted curve at half-maximal effect; % is scaled to controls: 0 for no effect and ±100 for the full control effect
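Kinetic readout of DNA synthesis with strand displacement by Pol beta. Compound and 10 nM enzyme sit 15 min at room temperature; 50 nM substrate starts the reaction, read immediately and at 10 min.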
ALOX12 inh: Primary qHTS assay for inhibitors of human arachidonate 12S-lipoxygenase (ALOX12): Round 2. purified 12hLO, xylenol orange hydroperoxide absorbance. Potency, µM (highest dose often 108 µM), for inactives: at the highest dose activity change, negative = inhibition, most hits filed as inhibitors. hit rate 1.1% among 580,000. Polyunsaturated fatty acid lipoxygenase ALOX12 (Homo sapiens), P18054; also: potency is read from the fitted curve at half-maximal effect; % is scaled to controls: 0 for no effect and ±100 for the full control effect
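Hydroperoxide product was detected by ferrous iron/xylenol orange as the 573 to 405 nm absorbance ratio. Arachidonic acid at 40 uM (final) was turned over for 30 min at room temperature by 150 nM human 12hLO, pH 7.0 Hepes buffer, after 15 min compound preincubation.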
POLI inh: qHTS for Inhibitors of Polymerase Iota; DNA polymerase iota (Homo sapiens), Q9UNA4; Pol iota fluorescent replication assay, 10 min; hit rate 1% among 390,000; Potency, µM (highest dose often 115 µM), for the others: top-dose activity, negative = inhibition, actives largely listed as inhibitors; AID 588590, 2011; also: potency is read from the fitted curve at half-maximal effect
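Fluorescent replication assay read twice, at 0 min and 10 min after adding 50 nM (final) substrate. Enzyme (10 nM) and compounds were first incubated 15 min at room temperature; enzyme-free buffer wells were negative controls.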
PI5P4K alpha inh: qHTS for Inhibitors of phosphatidylinositol 5-phosphate 4-kinase (PI5P4K). max response, %. hit rate 1.2% among 330,000. AID 652105, 2013. PI5P4Kalpha enzyme, ADP-Glo luminescence, 60 min; hits give low values; active = max response of -50% or lower; inconclusive = between -30% and -50%; inactive = -30% or higher; also: value at the top dose of about 77 µM; % is scaled to controls: 0 for no effect and ±100 for the full control effect
Target sequence (P48426 whole entry, looked up): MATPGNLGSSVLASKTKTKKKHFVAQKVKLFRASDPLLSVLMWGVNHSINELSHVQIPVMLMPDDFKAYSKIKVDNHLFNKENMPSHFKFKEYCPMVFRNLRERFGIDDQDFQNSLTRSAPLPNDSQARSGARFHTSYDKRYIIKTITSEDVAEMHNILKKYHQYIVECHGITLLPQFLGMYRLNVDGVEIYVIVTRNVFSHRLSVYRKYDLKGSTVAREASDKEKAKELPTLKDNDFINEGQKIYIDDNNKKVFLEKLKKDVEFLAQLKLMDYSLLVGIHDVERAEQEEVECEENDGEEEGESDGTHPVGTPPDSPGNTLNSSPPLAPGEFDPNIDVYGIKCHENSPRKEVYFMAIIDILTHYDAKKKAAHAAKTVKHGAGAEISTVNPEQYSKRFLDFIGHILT
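Enzyme plus substrate dispensed, test compounds pinned in, then ATP (5 microM final) added. After 60 min at RT, ADP-Glo reagent 1 for 45 min and reagent 2 for 30 min preceded luminescence imaging.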
POLK inh: qHTS for Inhibitors of Polymerase Kappa | hit rate 0.53% among 400,000 | Potency, µM (doses to about 107 µM), without a hit: at the highest dose activity, negative = inhibition, hits mostly inhibitors | purified Pol kappa, fluorescent DNA synthesis assay, 10 min | AID 588579, 2011 | DNA polymerase kappa (Homo sapiens), Q9UBT6; also: potency is read from the fitted curve at half-maximal effect; % is scaled to controls: 0 for no effect and ±100 for the full control effect
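Readout: fluorescence, taken kinetically at 0 and 10 min. Conditions: 10 nM Pol kappa, 15 min RT compound preincubation, 50 nM substrate final. Controls: enzyme-free buffer wells.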
An asterisk follows results filed as active; i = inactive; ? = inconclusive; / = no result shown; ! = not active in a repeat; [ ] = another dose, or the depositor's remark. Unless noted, calls follow the shape of the dose curve; as a rule, active = well fitted inhibition curve with a large enough effect; inconclusive = small, poorly fitted or top-dose-only effect, or another doubt; inactive = no such curve, though single readings can be large or run the other way.

SMILES	POLH inh	Pol beta inh	ALOX12 inh	POLI inh	PI5P4K alpha inh	POLK inh
O=C(Nc1nnc(Cc2ccccc2)s1)c1nn(Cc2ccccc2)c(=O)c2ccccc12	/	/	0%	/	/	/
Cc1cccc(C)c1NC(=O)C1CCCCC1	/	/	-13%	/	/	/
CO/C=C\C=C/c1nnn(-c2ccc(Cl)cc2)n1	?	?	35µM*	?	?	-10%
CCn1c(-c2cc(-c3ccccc3OC)nc3ccccc23)n[nH]c1=S	-21%	-9%	?	63%	-26	-3%
O=c1oc2ccc3ccccc3c2cc1-c1csc(Nc2ccccc2F)n1	/	/	2%	/	/	/
NC(C(=O)O)C(O)c1ccc(O)c(O)c1 (centres undefined)	/	/	/	/	/	0.24µM*
Cc1ccccc1CN1CCC(N(C)Cc2ccccc2)CC1	/	/	0.56µM*	/	/	/
O=C(NN=Cc1ccccc1OC(F)F)c1ccc(NS(=O)(=O)c2cccs2)cc1	?	/	i	8%	-63*	-12%
Cc1coc2c1C(=O)C(=O)c1c-2ccc2c1CCCC2(C)C	89µM*	22µM*	24µM*!	?	-52*	?
COc1cc(/C=C2\C(=O)ON=C2c2ccccc2)cc(Cl)c1O	-14%	-25%	?	?	-67*	-10%
O=C(O)CCCCCNS(=O)(=O)c1ccc2c3c(cccc13)C(=O)N2	?	16µM*	-4%	?	-13	?
CCn1c2ccccc2c2cc(NC(=O)CSc3nnc(-c4ccc(OC)c(OC)c4)n3N)ccc21	4%	0%	0%	5%	-2	-10%
Cc1ccc(N2NC(=O)/C(=C\c3cc4c(cc3[N+](=O)[O-])OCO4)C2=O)cc1C	?	20µM*	?	?	-57*	-17%
Cc1ccn(-c2cc(O)c(-n3ccc(C)n3)cc2O)n1	-3%	17%	2.8µM*	-2%	-4	-17%
CCCOC(=O)c1cc(-c2ccc(/C=C3/C(=O)N(C)C(=O)C(C#N)=C3C)o2)ccc1Cl	25µM*	/	/	?	-58*	-17%
Brc1ccc(CSc2ccc(-c3ccccn3)nn2)cc1	/	/	8%	/	/	/
CC(C)(C)NC(=O)N1CCOc2ccc(CN3CCc4ccccc4C3)cc2C1	/	/	78%	/	/	/
CN(Cc1ccc(-c2ccc(Cl)cc2)o1)C(=O)CSc1nnc(C2CC2)n1Cc1ccco1	/	/	16µM*	/	/	/
COc1ccccc1-c1cc(C(=O)O)c2cccc(C)c2n1	/	/	10µM*	/	/	/
COc1cc(/C=C/C(=O)O)cc(S(=O)(=O)Nc2ccccc2Cl)c1OC	-10%	34%	-29%	2%	-29	-9%
CCOc1ccc(C=Nc2ccc(N(C)C)cc2)cc1	/	/	32µM*	/	/	/
COC(=O)CCCC1=CC2=CC(=O)C(C)(OC(=O)c3cccs3)C(=O)C2=CN1Cc1ccc2c(c1)OCO2 (centres undefined)	?	50µM*	-11%	32µM*	?	-35%
COc1ccccc1NC(=O)CCS(=O)(=O)c1ccc2nc(C)sc2c1	-14%	15%	-3%	13%	/	1%
O=C(O)c1cccc(NC(=S)N/N=C/c2ccccc2OCc2ccc(Br)cc2)c1	?	?	16µM*	?	-65*	-38%
C=CCSC1=N/C(=C\c2cccc(OC)c2)C(=O)S1	/	/	-52%	/	/	/
SMILES	POLH inh	Pol beta inh	ALOX12 inh	POLI inh	PI5P4K alpha inh	POLK inh
Cc1oc2cc3oc(=O)c(CC(=O)N[C@H](C(=O)N[C@@H](C(=O)O)c4ccccc4)C(C)C)c(C)c3cc2c1C	-16%	-2%	-9%	79µM*	0	?
COc1cc(Cl)c(C)cc1NC(=O)c1cc2c(s1)-c1c(C)cccc1OC2	-7%	3%	-18%	2%	/	-9%
CC(Sc1ccsc1[N+](=O)[O-])C(=O)NCc1ccccc1 (centres undefined)	/	2%	-1%	/	/	/
COc1ccccc1-c1cc(NC(=O)CCC2CCCO2)n[nH]1 (centres undefined)	/	/	27%	/	/	/
N#C/C(=C\c1cc(Cl)cc(Cl)c1O)C(=O)NC1CCCCC1	-16%	16%	7.1µM*	?	/	-22%
CCCCNC(=O)c1cnc(Cc2c[nH]c3ccccc23)c(I)c1	/	/	40µM*	/	/	/
Nc1nc2ncc(C(=O)c3cc(Cl)cc(Cl)c3O)cc2s1	-24%	-12%	?	139%	-57*	-17%
Nc1nc(-c2cc(O)ccc2[N+](=O)[O-])cc(-c2ccccc2)c1[N+](=O)[O-]	89µM*	-9%	?	?	-26	-5%
N#Cc1ccc(S(=O)(=O)NCCc2ccc(-n3cccn3)cc2)cc1	/	/	-25%	/	/	/
CCOC(=O)C(=NC1CCS(=O)(=O)C1)NNc1ccccc1Cl (centres undefined)	?	-10%	13µM*	62%	-18	7%
CON(C)C(=O)c1ccc2noc(-c3ccccc3)c2c1	/	/	-8%	/	/	/
CC(NC(=O)c1ccc(C(C)(C)C)cc1)C1CC1 (centres undefined)	/	/	-18%	/	/	/
O=C(CSc1nc2ccccc2c(=O)[nH]1)c1ccc(O)cc1O	-15%	-3%	-19%	-6%	-5	-3%
CCCCOc1ccc2c(=O)c(-c3cc(C(=O)OC)oc3C)c(C)oc2c1	/	/	45µM*	/	/	/
Cc1ccc2c(c1)c1c3n2CCN(C(=O)CCl)C3CCC1 (centres undefined)	-24%	11%	11µM*	22%	4	-2%
Cc1ccc(S(=O)(=O)Nc2cc(Cl)c(O)c3ncccc23)cc1	-16%	2%	4.5µM*	?	?	-3%
CCCN1Cc2cccc(C(=O)NCCc3cccc(C)c3)c2C1=O	-8%	-25%	0%	?	-3	-6%
CS(=O)(=O)Nc1cccc(-c2cncnc2NCc2ccccc2)c1	/	/	40µM*	/	/	4%[60.1 µM]
Cc1ccc(Nc2cc(C)nc3c(C)c(C)ccc23)c(C)c1	/	/	-23%	/	/	/
CN1CCN(c2ccnc(-c3ccoc3)n2)CC1	/	/	22µM*	/	/	-1%[60.1 µM]
CCOc1ccc(OCC)c(NC(=O)c2nc3ccccc3nc2N2CCCCC2)c1	/	/	5%	/	/	/
CC(Sc1nnc(-c2ccco2)n1-c1ccccc1)C(=O)NCc1ccc2c(c1)OCO2 (centres undefined)	/	/	51%	/	/	/
CCOC(=O)C1(Cc2cccc(C(F)(F)F)c2)CCN(Cc2cc(C(C)C)n[nH]2)CC1	/	/	47%	/	/	/
Cc1cc(C)n2cc(CSCc3ccco3)nc2n1	?	3%	-13%	?	2	-30%
CC(C)OC(=O)C(CC(=O)O)N1CCOCC1 (centres undefined)	-12%	30%	5.6µM*	10%	3	-8%
